Screening results deposited in PubChem by National Center for Advancing Translational Sciences (NCATS).
HT1080NT lethal = kills 2HG-producing HT-1080-NT fibrosarcoma cells; HT-1080-NT fibrosarcoma viability, CellTiter-Glo ATP luminescence, 48 h; Potency, µM (series often up to 46.1 µM), for the others: at the highest dose activity, negative = less viability, hits mostly cytotoxic; 360,000 compounds, 1.6% hits; AID 686970;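 also: NT is the 2HG producing partner of a matched IDH1 knockdown line; 0% = DMSO-treated cells and -100% = media-only wells without cells; nearly all actives have a fitted effect of over 55% in size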
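Viability by CellTiter-Glo luminescence after 48 h compound exposure at 37C of HT-1080-NT cells (750/well, RPMI, 5% FBS). % activity scaled between DMSO wells and medium-only wells, then curve-fitted and categorized by curve class.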
HT1080 IDH1KD tx = toxicity to HT-1080 IDH1 knockdown cells (counter line); HT-1080 IDH1 knockdown viability, ATP luminescence, 48 h; Potency, µM (titrated, usually from 46.1 µM), for the others: top-dose activity, negative = toxicity, usual class: cytotoxic; 360,000 compounds, 2% hits; AID 686971;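 also: 0% = DMSO wells and -100% = cell-free medium wells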
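Viability of IDH1-knockdown HT-1080 fibrosarcoma cells was assessed by CellTiter-Glo after 48 h at 37 °C with titrated compound; concentration-effect curves were classified by fit quality and response size.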
TDP1 cell CPT = growth inhibition of DT40 Tdp1-/-;hTDP1 cells with camptothecin (screen for TDP1 inhibitors); chicken DT40 Tdp1-/-;hTDP1 cells + 20 nM CPT, ATP luminescence, 48 h; Potency, µM (highest dose often 46.2 µM), for the others: top-dose activity change, negative = growth inhibition, actives largely listed as inhibitors; 420,000 compounds, 12% hits; AID 686979; also: % is scaled to controls: 0 for no effect and ±100 for the full control effect; nearly all actives have a fitted effect of over 55% in size
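Cell growth measured by CellTiter-Glo luminescence after a minimum 48 h, 37 C compound exposure with 20 nM CPT in Tdp1-knockout DT40 cells stably expressing hTDP1, seeded 400/well; qHTS titration format.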
TDP1 cell noCPT = qHTS for Inhibitors of human tyrosyl-DNA phosphodiesterase 1 (TDP1): qHTS in cells in absence of CPT; Potency, µM (top dose mostly 46.2 µM), for the others: at the highest dose activity change, negative = growth inhibition, hits mostly inhibitors; DT40 Tdp1-/- hTDP1 cells, no CPT, ATP luminescence, 48 h; 420,000 compounds, 15% hits; also: % is scaled to controls: 0 for no effect and ±100 for the full control effect; nearly all actives have a fitted effect of over 55% in size
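Camptothecin absent (DMSO only). Human TDP1-complemented DT40 knockout cells, 400 cells/well, 37 °C for minimum 48 hr; ATP measured via CellTiter-Glo, 30 min dark incubation, luminescence.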
TGFb inhibitor = inhibitors of TGF-b signaling. Potency, µM (doses to about 46.1 µM), for the others: top-dose activity, negative = inhibition, hits mostly inhibitors. 410,000 compounds, 1.2% hits. AID 588855. HepG2 CAGA-GFP TGF-b/SMAD3 reporter, GFP fluorescence, 18 h; TGF-beta stimulated, 500 pg/mL final; also: % is scaled to controls: 0 for no effect and ±100 for the full control effect; nearly all actives have a fitted effect of over 65% in size
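Read-out: total well GFP (ex488/em500-530) summed from mean per-cell fluorescence. Cells: HEPG2 CAGA-GFP, 1% FBS DMEM, 18 h at 37 degrees C with 500 pg/mL final TGF-beta. Unstimulated wells served as the full-inhibition control; stimulated DMSO wells = 0%.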
HepG2 viability = HepG2 cytotoxicity, counter-screen for TGF-b inhibitors. HepG2 CAGA-GFP viability, ATP luminescence, 18 h. Potency, µM (highest dose often 46.1 µM), without a hit: at the top dose activity change, negative = cytotoxicity, usual class: cytotoxic. 410,000 compounds, 0.76% hits. AID 588856
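CellTiter-Glo luminescence gave cytotoxicity after 18 hours at 37 degrees C. The cells were HepG2 CAGA-GFP in 1% FBS DMEM, stimulated with 500 pg/mL TGF-beta after compound addition. %Activity was normalised to no-cell wells (complete cell-killing) and DMSO (no toxicity), and curves were fitted and classified.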
The depositor's hits bear a star; u = inconclusive; x = no result given; [ ] = remark or other dose. Shown are actives, neighbours in structure and some others; about 17% of the full set was active somewhere. Calls follow the shape of the dose curve; as a rule, active = well fitted curve in the direction sought with a large enough effect; inconclusive = small, poorly fitted or top-dose-only effect, or another doubt; inactive = no such curve, though single readings can be large; an effect the other way counts as inactive or inconclusive. Potency is read from the fitted curve at half-maximal effect.

SMILES	HT1080NT lethal	HT1080 IDH1KD tx	TDP1 cell CPT	TDP1 cell noCPT	TGFb inhibitor	HepG2 viability
O=C(NCCN1CCCC1)c1ccc2c(=O)n(CCc3ccccc3)c(=O)[nH]c2c1	0%	-29%	18µM*	29µM*	1%	0%
Cc1cc(C)cc(OCCCn2ccnc2)c1	0%	0%	-11%	-9%	-25%	-7%
Cc1ccc(S(=O)(=O)Nc2c(NC3CCCCC3)c3ccccc3oc2=O)cc1	-1%	-9%	u	1%	-26%	-3%
CC(NC(=O)Nc1ccc(Cl)cc1)c1ccccc1 (stereo not drawn)	0%	-1%	u	26µM*	u	-33%
O=C1CC(c2ccccc2)Cc2[nH]c(=O)c(-c3nc(-c4ccc(Cl)c(Cl)c4)cs3)cc21 (stereo not drawn)	x	x	3.3µM*	2.3µM*	2%	-2%
COc1ccccc1NC(=O)CSc1nc2sc(C)c(C)c2c(=O)n1C	10%	-2%	21µM*	13µM*	16%	-13%
Cc1ccc(OCc2n[nH]c(=S)n2Cc2ccccc2)cc1	-19%	2%	-2%	-12%	0%	-3%
c1ccc(-c2cc(-c3ccccc3)n3ncnc3n2)cc1	1%	-2%	u	29µM*	-2%	-30%
COc1cc([N+](=O)[O-])cc(/C=N/NC(=O)c2ccc(C)nc2)c1O	-2%	-19%	5.2µM*	2.9µM*	16%	11%
CC(C)(C)C(=O)Cn1c(=O)n(-c2ccccc2)c(=O)c2c3c(sc21)CCC3	x	x	15µM*	18µM*	-12%	-4%
O=S1(=O)N[C@@H](Cc2ccccc2)COc2cccc(N3CCC[C@@H]3CO)c21	-3%	3%	-12%	-29%	x	x
CN(CC(=O)Nc1ccc(Cl)c(C(F)(F)F)c1)C(=O)c1ccc(N2CCOCC2)c([N+](=O)[O-])c1	23µM*	u	23µM*	26µM*	u	-24%
COCCn1c(C)cc(C(=O)CSc2nc3ccccc3s2)c1C	u	u	13µM*	18µM*	0%	-30%
COc1ccc(-n2c(CN3CCC(C)CC3)nc3ccc([N+](=O)[O-])cc3c2=O)c(OC)c1	-6%	-4%	18µM*	u	u	-22%
COc1ccc(OC(=O)c2cn(-c3cccc(OC)c3)c(=O)c3ccccc23)cc1	x	x	u	u	7%	-7%
CCOC(=O)N1CCN(Cc2ccc(OCC(O)CN3CCCCC3)cc2)CC1 (stereo not drawn)	-2%	2%	u	9%	34%	-3%
COc1cc2c(cc1NC(=S)NC(=O)/C=C/c1ccc(OC)c(OC)c1)oc1ccccc12	8%	-12%	6%	5%	12%	-6%
CC1CCC2(CC1)NC(=O)N(CC(=O)NC1CCCCC1C)C2=O (stereo not drawn)	1%	0%	u	-66%	20%	-8%
CC(C)=CCc1c2c(c(O)c3c(=O)c4c(oc13)-c1cc(O)c(O)cc1OC4C=C(C)C)C=CC(C)(C)O2 (stereo not drawn)	0%	0%	u	u	16%	-20%
Cc1nn(-c2ccccc2)c2nc(N)c(C#N)c(-c3ccc(F)cc3)c12	-4%	-14%	18µM*	26µM*	-7%	-22%
COc1ccc(-n2c(=O)c3c4c(sc3n(CC(=O)Nc3cc(C)[nH]n3)c2=O)CCCC4)c(OC)c1	u	u	7%	-21%	-25%	-13%
CCN(c1ncnc2c1c(-c1ccccc1)cn2-c1ccccc1)C1CCCCC1	x	x	-20%	0%	-1%	-15%
CN[C@H]1C[C@H]2c3cc(-c4ccccc4)ccc3CCN2C(=O)[C@H]1[C@H](C)O	u	-4%	u	u	-2%	-31%
Cc1ccc(N2C(=O)[C@@H]3CSC(c4ccc(Cl)cc4)N3C2=O)cc1 (stereo partly drawn)	x	x	2%	-20%	u	-44%
CCOC(=O)C1=CCN(S(=O)(=O)c2ccc(C)cc2)C1c1ccc(Cl)c(Cl)c1 (stereo not drawn)	u	u	u	u	u	-21%
SMILES	HT1080NT lethal	HT1080 IDH1KD tx	TDP1 cell CPT	TDP1 cell noCPT	TGFb inhibitor	HepG2 viability
COCCn1c(C)cc(C(=O)CSc2nc3ccccc3o2)c1C	u	-25%	26µM*	u	0%	-15%
CCCC(=O)Nc1cccc(OCc2cc(=O)n3cccc(C)c3n2)c1	x	x	-23%	-27%	2%	-25%
CCc1cc2c(CN3CCN(Cc4ccccc4)CC3)cc(=O)oc2cc1O	-24%	-25%	16µM*	18µM*	u	-46%
COc1ccc(CNC(=O)CCc2c(C)nc3c(c(C)nn3-c3ccccc3)c2C)cc1	x	x	u	u	-6%	-10%
CCOc1cc(CNC(C)(C)CO)cc(Br)c1OCc1ccc(Cl)cc1Cl	11µM*	10µM*	21µM*	21µM*	u	13µM*
O=c1c2cc(F)ccc2sn1-c1ccccc1Cl	u	u	2.6µM*	2.3µM*	u	-57%
O=C(Nc1ccccc1)Nc1nc(-c2ccc(F)cc2)cs1	8%	1%	4.1µM*	4.1µM*	19%	-4%
O=C(O)C(=O)Nc1nc(-c2ccc3c(c2)OCCO3)cs1	-2%	10%	-4%	-4%	0%	-6%
CC(=O)N1CCN(C(=O)c2cc3c(s2)CCCC3)CC1	15%	15%	-16%	2%	-9%	-2%
CCC1=NN(C(=O)c2ccc(Br)cc2)C(O)(c2ccccc2)C1 (stereo not drawn)	0%	-29%	5.8µM*	6.5µM*	u	-26%
Clc1cncc(Cl)c1NNc1c2ccccc2nc2ccccc12	0%	-7%	u	u	u	1%
O=C(NCCc1nc2ccccc2n1CCCOc1ccccc1)C1CCCCC1	x	x	10µM*	11µM*	u	-9%
Cc1ccc(S(=O)(=O)NCCC(=O)N2CCOCC2)cc1C	3%	2%	-1%	-2%	3%	-1%
COc1ccc(NC(=O)[C@@H]2CC=C[C@@H]3CCN(C4CC4)C(=O)[C@@H]32)cc1	x	x	-6%	0%	22%	-35%
